PBM binding z-score data for 7 sequences are collected here from the supplement of paper PMC6555819.

Assay in all cases: PBM binding z-score (relative to random genomic background probes); higher = stronger binding; sequences stand for … in GC…GCGATTGACAGCGTAGAATGAAGG
In test [1] the test system is FXR:RXRa (NR concentration 270 nM, RXRa partner concentration 90 nM). The method, boiled down: (§1)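 Scanned fluorescence from custom Agilent 4×180K protein-binding microarrays was regression-normalized. Binding z-scores use random background probes as reference. Ligand-free nuclear receptor dimers were incubated on the arrays for 1 h and detected with antibodies against each partner (one per run).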

Test [2] concerns LXRa:RXRa (NR concentration 270 nM, RXRa partner concentration 90 nM). The method, boiled down:
as §1

For test [3], the system named is LXRa homodimer (NR concentration 270 nM). The gist of the method:
as §1

Test [4] deals with LXRb:RXRa (NR concentration 270 nM, RXRa partner concentration 90 nM). The gist of the method:
as §1

Test [5] concerns LXRb homodimer (NR concentration 270 nM). The gist of the method: as §1
The subject of test [6] is PPARa:RXRa (NR concentration 270 nM, RXRa partner concentration 90 nM). The gist of the method:
as §1

The test system of test [7] is PPARg:RXRa (NR concentration 180 nM, RXRa partner concentration 90 nM). The gist of the method: as §1
In test [8] the test system is PPARg:RXRa 270nM:90nM, anti-RXR (NR concentration 270 nM, RXRa partner concentration 90 nM). The method, boiled down:
as §1

The subject of test [9] is PPARg:RXRa 30nM:10nM, anti-RXR (NR concentration 30 nM, RXRa partner concentration 10 nM). The method, boiled down:
as §1

In test [10] the test system is PPARg:RXRa 90nM:30nM, anti-RXR (NR concentration 90 nM, RXRa partner concentration 30 nM). The gist of the method: as §1
In test [11] the test system is PPARg:RXRa DBDmut IVT, anti-RXR (DBD mutation: RXRa K156A/R161A, NR concentration 270 nM, RXRa partner concentration 90 nM). The method, boiled down:
as §1

In test [12] the test system is PPARg:RXRa IVT, anti-PPARg (NR concentration 270 nM, RXRa partner concentration 90 nM). The method, boiled down: as §1
In test [13] the test system is PPARg DBDmut:RXRa IVT, anti-PPARg (DBD mutation: PPARg1 K132A/R137A, NR concentration 270 nM, RXRa partner concentration 90 nM). The method, boiled down: as §1
Test [14] deals with PPARg DBDmut IVT, anti-PPARg (DBD mutation: PPARg1 K132A/R137A, NR concentration 270 nM). The gist of the method:
as §1

The test system of test [15] is PPARg homodimer (NR concentration 180 nM). The method, boiled down:
as §1

Test [16] deals with PXR:RXRa (NR concentration 270 nM, RXRa partner concentration 90 nM). The gist of the method: as §1
Test [17] relates to PXR homodimer (NR concentration 270 nM). The method, boiled down: as §1
In test [18] the test system is RARa:RXR (NR concentration 270 nM, RXRa partner concentration 90 nM). The gist of the method:
as §1

In test [19] the test system is RARa homodimer (NR concentration 270 nM). The gist of the method:
as §1

Test [20] relates to RARb:RXRa (NR concentration 270 nM, RXRa partner concentration 90 nM). The gist of the method: as §1

Turning to CCAGACAGGTGCGAAGGTAACTCAGCCTCGATTA, the PBM binding z-score in test [1] is -0.321; in [2], -0.36; in [3] it was -0.34; in test [4], -0.424; in [5], -0.755; in [6], -0.406. For the same sequence, the PBM binding z-score in [7] is 0.0695; in [8], -0.0964; in test [9] it was -0.987; in test [10], -0.523; in [11], -0.128; in [12], -0.749. The PBM binding z-score is -1.66 in [13]; -1.77 in test [14]; -0.207 in [15]; -0.494 in test [16]; -0.385 in test [17]; -0.323 in test [18]. Moreover, the values for the PBM binding z-score in test [19] and in [20] were 0.0972 and -0.199, respectively.

On to GCAGGCAGGTGAAACGCAGGTAACTCAGGGTGGC, for which the PBM binding z-score is 0.782 in test [1]; 0.881 in [2]; -0.513 in [3]; -0.67 in test [4]; -0.423 in test [5]; 0.341 in test [6]. For the same sequence, the PBM binding z-score in test [7] was 0.206; in test [8] it was -0.46; in [9], -0.909; in [10], -0.6; in [11], 1.12; in [12], 0.912. Further, the PBM binding z-score in test [13] was -1; in [14], -1.1; in test [15] it was -0.662; in test [16], -0.0371; in test [17] it was -1.2; in [18] it was 0.429. Also, the results for the PBM binding z-score in test [19] and in [20] were -0.796 and 0.562, respectively.

GCATATAGGTAATACAAGGTGATAGTCCGATTGT: the PBM binding z-score is 1.42 in test [1]; 0.97 in test [2]; 0.0526 in test [3]; -0.116 in test [4]; -0.184 in test [5]; 0.93 in [6]. Further, the PBM binding z-score in test [7] was 1.32; in test [8], 0.737; in [9], 0.438; in test [10], 0.536; in test [11], 4.05; in test [12], 2.84. Further, the PBM binding z-score in test [13] was 1.05; in test [14] it was 1.46; in test [15], 0.142; in test [16] it was 0.0575; in [17], -0.157; in test [18] it was 0.688. For the same sequence, the values for the PBM binding z-score in [19] and in test [20] were 0.359 and -0.103, respectively.

In the case of CGTCCAAGGTTAGCAGGTCAGTGAAAGCGACGTG, the PBM binding z-score was 1.34 in test [1]; 1.26 in test [2]; -0.0811 in test [3]; 0.92 in test [4]; -0.45 in [5]; 2.44 in [6]. In addition, the PBM binding z-score is 1.18 in [7]; 2.08 in test [8]; -0.171 in test [9]; 1.04 in [10]; 2 in test [11]; 2.5 in test [12]. In addition, the PBM binding z-score in test [13] was -0.8; in test [14], -0.782; in test [15], 1.06; in test [16] it was 1.18; in [17], -0.346; in test [18] it was 2.01. Moreover, the PBM binding z-score in test [19] was -0.223; in test [20], 3.08.

As to CCTCCTGGGCCATCAGGTCATTGATATCAACGTT, the PBM binding z-score in [1] amounted to 1.24; in test [2] it was 0.991; in test [3] it was 0.788; in test [4] it was 1.31; in test [5], 0.0311; in test [6] it was 1.73. Moreover, the PBM binding z-score is 0.38 in test [7]; 1.29 in test [8]; -0.255 in test [9]; 0.67 in test [10]; 0.202 in [11]; 1.81 in [12]. Also, the PBM binding z-score in [13] is -1.18; in test [14], -0.736; in test [15] it was 0.643; in test [16] it was 1.34; in [17] it was 0.852; in test [18], 2.16. Also, the results for the PBM binding z-score in test [19] and in [20] were -0.969 and 1.99, respectively.

For ATCTCTAGGTAACCTAGTTCAGTGAATGCCGAAC, the PBM binding z-score in test [1] was determined as 0.745; in test [2] it was 1.07; in test [3], 0.16; in test [4], 1.26; in test [5] it was 0.421; in [6] it was 2.24. Further, the PBM binding z-score in test [7] was determined as 1.69; in test [8], 1.42; in [9], 0.221; in [10] it was 0.568; in test [11], 4.08; in test [12], 4.62. The PBM binding z-score in test [13] was 1.92; in test [14], 1.24; in test [15], 1.02; in test [16] it was 1.02; in test [17], 0.262; in test [18] it was 0.692. Moreover, the results for the PBM binding z-score in [19] and in [20] were 0.202 and 0.704, respectively.

With ACTAGCATGCCAAGTTTGGGTCACTCAAACAAAG, the PBM binding z-score in [1] was 0.0536; in test [2], 0.057; in test [3], -0.432; in test [4], 0.606; in test [5], -0.573; in [6] it was 1.23. The PBM binding z-score in test [7] was 0.0927; in test [8], 0.138; in [9] it was -0.204; in test [10] it was -0.214; in test [11] it was -0.0858; in [12], 0.673. Also, the PBM binding z-score in [13] was -0.779; in [14], -0.563; in [15] it was 0.0985; in test [16] it was 0.71; in test [17] it was -0.444; in test [18], 1.14. Further, the PBM binding z-score was -0.448 in [19] and 1.28 in test [20].
